Inconclusive results are not listed. The source made the active and inactive calls. Calls come from the whole dose curve; as a rule, active = well fitted activation curve with a large enough effect; inconclusive = small, poorly fitted or top-dose-only effect; inactive = flat fitted curve, though single readings scatter.

This assay can be described thus: Validation screen for small molecules that induce DNA re-replication in SW480 colon adenocarcinoma cells (AID 504364). Particulars: DNA re-replication phenotype (high-content imaging); series mostly up to 46.1 µM. The method, boiled down: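 SW480 cells (250/well) exposed 48 h at 37 C, 5% CO2, then Hoechst-stained 40 min. Nuclear DNA content imaged by fluorescence scanning (405 nm excitation, 500-530 nm emission); re-replication scored as increased nuclei with elevated intensity.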
Regarding `CNC(=O)[C@H]1O[C@@H](n2cnc3c(NCc4cccc(I)c4)ncnc32)[C@H](O)[C@H]1O`, the result was inactive. To `CC(N)=NCCCC(N)C(=O)O` (stereo not given) belongs “inactive”; to `Cc1cn([C@H]2C[C@@H](N=[N+]=[N-])[C@@H](CO)O2)c(=O)[nH]c1=O`, “inactive”; to `N.N.N.N.N.N.N.N.N.N.N.N.N.N.O.O.[Cl-].[Cl-].[Cl-].[Cl-].[Cl-].[Cl-].[Ru].[Ru].[Ru]`, “inactive”. For `CN=C(N)NCCCC(N)C(=O)O` (stereo not given), the outcome was inactive. For the compound `COc1c2c(nc3ccccc13)OC(C(C)(O)CO)C2` (stereo not given), the call was inactive.

`CN1C2CC(OC(=O)C(CO)c3ccccc3)CC1C1OC12` (stereo not given): the compound was classed as inactive. To `CC(C)C1NC(=O)[C@H](CCCCN)NC(=O)[C@@H](Cc2c[nH]c3ccccc23)NC(=O)[C@H](Cc2ccc(O)cc2)NC(=O)[C@H](C)N(C)C(=O)[C@H](Cc2ccccc2)NC1=O` (stereo not given in full) belongs “inactive”; to `NCCC(=O)NCCc1cnc[nH]1`, “inactive”; to `O=C(Cc1ccc(Cl)c(Cl)c1)OCCN1CCCC1`, “inactive”. To `Cc1ccccc1N1CCN(S(=O)(=O)C[C@]23CCC(CC2NC(=O)[C@@H](N)CCS(C)(=O)=O)C3(C)C)CC1` (stereo not given in full) belongs “inactive”.

In the case of `NC(=O)C1=CN(C2OC(COP(=O)(O)OP(=O)(O)OC[C@H]3O[C@@H](n4cnc5c(N)ncnc54)[C@H](OP(=O)(O)O)[C@H]3O)C(O)C2O)C=CC1` (stereo not given in full), the call was inactive.

In the case of `CC(=O)[C@@]1(O)CC[C@H]2C3CCC4=CC(=O)CC[C@]4(C)C3CC[C@@]21C` (stereo not given in full), the result was inactive. The result for `OC[C@H]1O[C@@H](n2cnc3c(NCCc4ccccc4)ncnc32)[C@H](O)[C@H]1O` reads “inactive”. Take `CCCCCCCCCCCCCCC/C=C/[C@@H](O)[C@H](NC(=O)CCCCCCCCCCCCC)OC` (tested in a mixture with another compound): the result was inactive.

For the compound `CNc1ncnc2c1ncn2[C@@H]1O[C@H](CO)[C@H](O)[C@H]1O`, the call was inactive.

As for `NCCNC(=O)c1ccc(Cl)cc1`, the compound was classed as inactive.

Turning to `NC(=NCCC[C@H](N)C(=O)O)NO`, the compound was classed as inactive. To `OC[C@H]1O[C@@H](n2cnc3c(Nc4ccccc4)ncnc32)[C@H](O)[C@H]1O` belongs “inactive”; to `N[C@H](Cc1ccc(O)c(O)c1)C(=O)O`, “inactive”. `Nc1nc(Nc2ccccc2)nc2c1ncn2[C@@H]1O[C@H](CO)[C@H](O)[C@H]1O`: the result was inactive. To `NC(=S)c1ccc[n+]([C@@H]2O[C@@H](COP(=O)([O-])OP(=O)(O)OC[C@H]3O[C@@H](n4cnc5c(N)ncnc54)[C@H](OP(=O)(O)O)[C@H]3O)C(O)C2O)c1` (stereo not given in full) belongs “inactive”; to `O=C(O)CC[C@H](NC(=O)c1ccccc1C(=O)O)C(=O)O`, “inactive”; to `NCC1OC(O[C@@H]2[C@H](O)[C@@H](OC3C(O)C(N)CC(N)C3OC3OC(CO)C(O)C(O)C3N)O[C@@H]2CO)C(N)C(O)C1O` (stereo not given in full), “inactive”. To `COc1cc(=O)n(C)c2c(OCC(O)C(C)(C)O)cccc12` (stereo not given) belongs “inactive”; to `C[C@]12CCC(=O)C=C1CC[C@@H]1C2[C@@H](O)C[C@@]2(C)[C@H]1CC[C@]2(O)C(=O)CO` (stereo not given in full), “inactive”; to `CN1C(=O)CCC1c1cccnc1` (stereo not given), “inactive”.

`CC(=O)O[C@H]1C[C@@H]2CCC3C(CC[C@@]4(C)[C@H]3C[C@H]([N+]3(C)CCCCC3)[C@@H]4OC(C)=O)[C@@]2(C)C[C@@H]1[N+]1(C)CCCCC1` (stereo not given in full): the compound was classed as inactive. To `N=C(N)SCCc1cccc(CCSC(=N)N)c1` belongs “inactive”; to `Nc1nc(SCc2ccc([N+](=O)[O-])cc2)c2ncn([C@@H]3O[C@H](CO)[C@H](O)[C@H]3O)c2n1`, “inactive”.

The values above are taken from PubChem BioAssay (NCATS).
